Sampled rows, rich in hits. Any-hit rate of the full collection: about 1.8%.
EWS-Fli inh: EWS/Fli transcriptional activity inhibition. A673 NR0B1-luciferase reporter, viability-normalised. inhibition, % at 12.6 µM. 0.67% of 350,000 active. AID 651661;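 active = mean inhibition of at least 50% after viability correction, with every replicate also passing that limit; inconclusive = mean reaches 50% but only one of two replicates passes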;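 also: firefly luciferase signal divided by Alamar Blue viability fluorescence both relative to DMSO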
CFTR F508del cor: correctors of CFTR F508del function in bronchial epithelial cells; activity (quench increase), % at 7.58 µM; CFBE cells, YFP halide quenching; stimulated with forskolin plus potentiator P3; % fluorescence drop versus neutral controls; AID 720511; 0.36% of 350,000 active;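 active = mean added fluorescence quench of at least 8% versus neutral control, with both replicates also reaching 8%; inconclusive = only one of the mean or replicate conditions met; inactive = mean below 8% and not both replicates reaching 8%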;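 also: cells transiently co-express mutant CFTR-F508del with the halide-sensitive YFP; corrector assay measuring rescue of mutant channel to the surface after 24 h compound exposure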
RAD52 anneal inh: inhibitors of human RAD52 DNA annealing | recombinant RAD52 DNA annealing, FRET fluorescence | inhibition, % at 18.7 µM | 0.46% of 360,000 active | AID 651710;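 active = every replicate showing at least 50% inhibition; inconclusive = mean inhibition at least 50% but not in every replicate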
Target sequence (P43351 whole entry, looked up): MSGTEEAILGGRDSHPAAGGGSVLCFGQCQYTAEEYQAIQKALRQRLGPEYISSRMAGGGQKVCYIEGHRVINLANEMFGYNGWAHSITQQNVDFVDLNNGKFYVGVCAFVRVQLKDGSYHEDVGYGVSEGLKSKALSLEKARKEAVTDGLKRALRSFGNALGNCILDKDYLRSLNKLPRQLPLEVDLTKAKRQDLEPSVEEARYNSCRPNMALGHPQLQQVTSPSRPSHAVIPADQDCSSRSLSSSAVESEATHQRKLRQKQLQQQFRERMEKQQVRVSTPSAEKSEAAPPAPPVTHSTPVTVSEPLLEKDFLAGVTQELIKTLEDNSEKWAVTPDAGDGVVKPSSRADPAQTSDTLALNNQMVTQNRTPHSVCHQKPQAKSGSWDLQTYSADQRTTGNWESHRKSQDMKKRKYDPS
RAD54 branch: inhibitors of human RAD54 branch migration; Q92698; 0.14% of 360,000 active; inhibition, % at 10.4 µM; RAD54 Holliday junction branch migration, FAM/BHQ fluorescence;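 active = mean normalized replicate activity at least 40 and at least half of replicates scoring 40 or more; inconclusive = only one of the two criteria met; inactive = mean below 40 and under half of replicates reaching 40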;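 also: 0% = median of neutral control wells and 100% = median of positive control wells; inhibitors cause a drop in the FAM fluorescence signal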
LGR2 antag: inhibitors of bursicon-induced Drosophila LGR2 receptor cAMP signaling; AID 720647; inhibition, % at 9.99 µM; 0.35% of 380,000 active; HEK293 LGR2, CRE-luciferase, bursicon-stimulated, 4 h;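 active = drop in luminescence signal, shown as inhibition above about 50% in the replicate tests, limit read from the data, passing the limit was not always enough; inconclusive = probably only some replicates passing the limit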;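 also: agonist challenge used bursicon conditioned medium at about half maximal strength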
INS-1E GSIS act: primary screen for activators of insulin secretion dependent on glucose, INS-1E cells, GLuc reporter luminescence; INS-1E GLuc reporter insulin secretion, 2-3 h; activation, % at 16.6 µM; 0.61% of 370,000 active;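 active = lowest replicate activation of at least 40%, so every replicate reaches that level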;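 also: 0% = median of neutral control wells and 100% = median of IBMX positive control wells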
* hit, by the source's call; ? = inconclusive; nt = no result shown; + = active, no number.

SMILES	EWS-Fli inh	CFTR F508del cor	RAD52 anneal inh	RAD54 branch	LGR2 antag	INS-1E GSIS act
O=C1NC(=Nc2ccc(O)cc2)S/C1=C/c1ccco1	?	11.2*	-27.4	-6.6	-30.3	-11.9
CCOC(=O)c1sc2ncn(/N=C/c3cccnc3)c(=O)c2c1C	nt	nt	nt	8.1	9.8	51.5*
Cn1cccc1/C=C1\SC(=Nc2ccc(O)cc2)NC1=O	45.8	12.0*	-12.2	nt	-99.7	-3.6
C[C@@H]1CN([C@@H](C)CO)C(=O)c2cc(NC(=O)c3ccncc3)ccc2O[C@@H](C)CCCCO[C@H]1CN(C)Cc1ccc(C(=O)O)cc1	-9.0	-0.4	95.8*	1.3	12.1	18.6
CCOC(=O)c1ccc2c(c1)sc(=NC(=O)c1ccco1)n2CCOC	nt	nt	nt	-10.5	-5.1	64.7*
COc1ccc(S(=O)(=O)N2CC[C@@H]3[C@@H](CO)N(C)c4ccc(-c5ccc(F)cc5)cc4[C@@H]32)cc1	42.1	12.1*	-8.9	-1.7	-24.9	-15.2
CC(C)CCN1C(=O)CSCC1(C)C(=O)NC(C)C (centres undefined)	4.7	0.9	-2.6	nt	-12.0	43.0*
CCOc1ncccc1C(=O)OCC(=O)NCCCc1ccccc1	-1.0	-1.9	-1.7	-5.5	5.8	54.0*
O=C(O)c1ccc(NC2=C/C(=N/S(=O)(=O)c3ccccc3)c3ccccc3C2=O)cc1	26.8	nt	-3.7	nt	98.9*	-53.5
CCOc1ccc(-c2cc(CCCC(=O)NCc3ccco3)no2)cc1	71.5*	-0.7	-13.7	1.5	-30.8	-33.0
COc1ccc(-c2cc(C(=O)NCc3ccc(Cl)cc3)no2)cc1OC	nt	nt	nt	-5.3	-12.0	2.9
CCCCc1[nH]c(=O)c(C#N)c2c1CSC(C)(C)C2	nt	nt	nt	nt	-9.6	28.6
O=C(O)/C=C/c1ccc2ccccc2n1	nt	nt	nt	2.5	nt	nt
COCC#Cc1ccc([C@@H]2[C@H]3CN(C(=O)CN(C)C)CCCCN3[C@H]2CO)cc1	-11.1	-0.1	-4.5	-3.1	4.0	11.5
Cc1cc(Cl)n2c(nc3ccccc32)c1C#N	24.2	-3.5	-5.7	nt	-3.0	-10.4
CN(C)CCCN(C(=O)c1ccc(C(=O)c2ccccc2)cc1)c1nc2c(F)cccc2s1	5.9	-0.3	36.3	21.0	4.2	-25.6
COc1ccc(C(=S)N2CCN(c3cccc(Cl)c3)CC2)c(OC)c1	56.1*	?	-15.8	nt	15.6	-5.8
O=S(=O)(N[C@H]1CC[C@@H](CCn2cc(-c3ccccn3)nn2)O[C@@H]1CO)c1cccc(Cl)c1	12.8	-0.2	-4.6	7.4	6.3	-0.4
CCOC(=O)Cn1c(=NC(=O)c2cccs2)sc2cc(C(=O)OC)ccc21	nt	nt	nt	nt	-15.4	89.6*
O=C(Nc1ccc(C(F)(F)F)cc1)N1C[C@@H]2N[C@H](C1)C2c1ccc(/C=C/c2ccccc2)cc1 (some centres undefined)	5.8	-3.1	64.9*	nt	2.4	+
c1ccc(-c2nnc(-c3ccccn3)s2)nc1	49.1	nt	-0.7	-2.1	60.4*	-1.4
CC(NC(=O)COC(=O)c1ccccc1O)c1ccccc1 (centres undefined)	2.5	1.6	-6.1	-7.1	-2.4	12.9
COc1cc(NC(=O)c2cccc3c(-c4cccnc4)coc23)cc(OC)c1OC	-4.1	1.7	-3.1	4.6	85.6*	-21.4
Cc1ccc(Cl)cc1NC1=C/C(=N\S(=O)(=O)c2cccs2)c2ccccc2C1=O	45.3	0.4	-12.8	-1.9	105.5*	-4.2
Oc1ccc(Br)cc1-c1nc2cnccn2c1NC1CCCCC1	-4.9	0.2	-54.6	0.9	19.3	-34.5
SMILES	EWS-Fli inh	CFTR F508del cor	RAD52 anneal inh	RAD54 branch	LGR2 antag	INS-1E GSIS act
C[C@@H]1CN([C@@H](C)CO)C(=O)c2cc(NC(=O)Nc3cccc4ccccc34)ccc2O[C@@H](C)CCCCO[C@@H]1CN(C)C	24.3	-1.9	nt	nt	-11.0	24.5
Cc1cc(O)cc2c1C1CCC3(C)C(=O)CCC3C1C=C2 (centres undefined)	2.6	8.3*	-0.5	nt	-22.6	-9.1
O=C(CCl)Nc1cc(SCC(O)CO)cc([N+](=O)[O-])c1 (centres undefined)	47.0	-0.2	-10.3	nt	72.7*	-8.3
CO[C@H]1CN(C)C(=O)c2cc(NC(C)=O)ccc2OC[C@@H](C)N(Cc2ccccn2)C[C@@H]1C	-1.5	3.4	-4.7	-3.5	17.0	-3.3
COc1cc(C(=O)OCC(=O)Nc2sccc2C(N)=O)cc(OC)c1OC	61.2*	-1.6	-10.6	nt	-6.0	23.2
N#CC1=C(N)Oc2ccc3ccccc3c2C1c1cccnc1 (centres undefined)	54.4*	?	-4.5	nt	40.0	-4.8
CCOC(=O)c1sc2nc(-c3ccccc3)ccc2c1N	nt	nt	nt	nt	2.4	75.7*
Cc1ccnc(N2C(=O)c3ccccc3C2=O)c1	4.0	-0.1	-5.9	5.6	5.4	-2.2
CCC1=C(CC2NCCc3ccccc32)CC2c3cc(OC)c(OC)cc3CCN2C1 (centres undefined)	-0.8	10.1*	-84.1	nt	70.5*	nt
Cc1ccc(S(=O)(=O)N2C[C@@H](O)COC[C@H]3O[C@H](CC(=O)NCC4CCCCC4)CC[C@@H]32)cc1	2.5	-3.7	81.7*	-1.6	-0.5	-9.7
CS(=O)(=O)N1CCCCC1c1cc(C(=O)Nc2cccc3c2CCCC3)no1 (centres undefined)	-5.2	2.9	-10.7	-14.1	-3.2	54.1*
Cc1cc(C)cc(Oc2ccc(N)cc2)c1	nt	nt	nt	-1.8	-10.6	5.3
O=C(CCCN1C(=O)/C(=C/c2cccs2)SC1=S)NNC(=O)c1ccccc1O	nt	nt	nt	23.5	16.7	-20.9
Cc1ccccc1-c1ccc(=O)n(CC(=O)Nc2ccc(C(=O)N3CCCC3)cc2)n1	nt	nt	nt	2.9	nt	nt
c1cc2c3c(cccc3c1)C(N1CCCCCC1)=N2	nt	nt	nt	18.0	nt	6.0
O=C(Cn1cncn1)N/N=C/c1cccc2ccccc12	nt	nt	nt	-2.3	3.5	2.7
C/C(=N\Nc1nncc2ccccc12)c1ccc(OCC(=O)N(C)C)cc1	-60.2	-2.6	-0.5	7.6	-60.7	-7.6
COc1cccc(NC(=O)c2nc(S(C)(=O)=O)ncc2Cl)c1	59.1*	-5.3	-13.2	1.7	1.5	54.4*
Cc1nc2ccccc2c2oc(C(=O)N3CCCC(C)C3)cc12 (centres undefined)	-2.3	-2.4	-10.1	-1.6	-3.5	46.2*
Cc1nc2ccc(Br)cn2c1C(=O)N/N=C\c1ccccc1[N+](=O)[O-]	6.8	2.8	-17.3	nt	20.1	5.0
O=C(CNC(=O)C(c1ccccc1)c1ccccc1)N/N=C/c1ccc(O)c([N+](=O)[O-])c1	4.9	-1.4	-11.3	0.9	-0.4	-27.1
CCSc1ccc(C(=O)Nc2cccc(C)n2)cc1[N+](=O)[O-]	nt	nt	nt	nt	-1.0	58.7*
CC1(C)C([N+](=O)[O-])C(c2ccc(Cl)cc2)NC(c2ccc(Cl)cc2)C1[N+](=O)[O-] (centres undefined)	12.6	nt	-5.3	-1.8	2.5	7.5
